# From PubChem BioAssay AID686970 (National Center for Advancing Translational Sciences (NCATS), 2013)
# The whole screen tested about 360,000 compounds, of which about 6,000 (1.7%) were called active. About 8% were inconclusive and are not listed. Shown is part of a subset that was picked to be rich in actives. Unmarked numbers belong to inactive results. The call rests on the fitted dose curve; in most records, active means well fitted cell-killing curve with a large enough effect; inconclusive means small, poorly fitted or top-dose-only effect, or effect the other way; inactive means flat fitted curve, though single readings scatter.
# Test: qHTS for induction of synthetic lethality in tumor cells producing 2HG: qHTS for the HT-1080-NT fibrosarcoma cell line;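 further: NT is the 2HG producing partner of a matched IDH1 knockdown line; nearly all actives have a fitted effect of over 55% in size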;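 on activity, negative = less viability: 0% = DMSO-treated cells and -100% = media-only wells without cells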
# Settings: HT-1080-NT fibrosarcoma viability, CellTiter-Glo ATP luminescence, 48 h; series mostly up to 46.1 µM; activity, negative = less viability: at the top concentration
# Outline: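 Toxicity toward the 2HG-producing NT line was scored as %Activity, normalised to DMSO and no-cell wells, from CellTiter-Glo luminescence after 48 hours' treatment.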
# Potency means the concentration at half of the fitted maximal effect.
SMILES,"activity, negative = less viability [%]",Potency
COc1ccc(C(=O)NN(C)c2nc(-c3ccccc3)cc(C)c2S(C)(=O)=O)cc1,-2.05,–
CCOC(=O)c1cc(-c2sc(NC(=O)c3ccccc3)nc2C)n(-c2ccc(Br)cc2)n1,-3.27,–
CCN(CC)CCCSc1nc2ccccc2s1,-5.21,–
COCCNc1ncnc2c1ncn2[C@H]1CN(CCN2CCOCC2)C[C@@H](CO)O1,22.6,–
CCOc1ccccc1N1CCN(C(=O)COc2ccc3c(C)cc(=O)oc3c2)CC1,-0.354,–
Cc1ccc(-c2nc3ccccn3c2Nc2ccc(F)cc2)o1,1.52,–
O=C1/C(=C\c2cccnc2)CN(Cc2ccccc2)C/C1=C\c1cccnc1,–,1.3 µM (active)
COc1cccc(-c2cc3nc(NCCOc4ccccc4Cl)n(C)c(=O)c3s2)c1,3.07,–
Cc1cc(C)cc(OCC(=O)NNC(=O)c2cc3ccccc3oc2=O)c1,10.5,–
CCCS(=O)(=O)NC(=O)C1(C)CCCN(C(=O)c2cc(C)on2)C1 (stereo not given),23.2,–
C[C@H]1CN(c2ccc(Br)cc2)C(=O)[C@@H]1CC(=O)Nc1ccc(Br)cc1,-0.873,–
O=[N+]([O-])c1ccc(NS(=O)(=O)c2ccccc2)c(Cl)c1,–,6.51 µM (active)
COc1ccc(Br)cc1/C=N/Nc1ccc(Cl)c(C(=O)O)c1,6.6,–
COc1cc(C(C)=O)ccc1OC(C)C(=O)Nc1ccc(S(=O)(=O)N2CCCC2)cc1 (stereo not given),4.84,–
CCC(=O)NCc1cc(-c2nn(C)c(=O)c3ccccc23)ccc1OC,7.47,–
CCC1(CC)Cc2ccccc2-c2nc(CCl)[nH]c(=O)c21,-27.6,–
COc1ccc(NC(=S)NCc2cccs2)c(OC)c1,7.46,–
COc1cc(OC)cc(C(=O)N[C@H](C(=O)NNC(=O)c2ccc(Br)cc2)C(C)C)c1,-0.305,–
OC[C@@H]1CN(C2CCCC2)C[C@H](n2cnc3c(NC4CCC4)ncnc32)O1,6.22,–
CCc1nc2ccc(C(=O)N(C)Cc3ccco3)cn2c1N(C)C(=O)Cc1ccccc1,12.2,–
O=Cc1cn(CCOc2ccc(F)cc2)c2ccccc12,5.53,–
CN1OC[C@@H]2CN(C(=O)c3ccc(-c4ccccc4)cc3)[C@H](c3ccc(-c4cccc(F)c4)cc3)C[C@@H]21,-3.98,–
Cc1cccc(C(=O)Nc2ccc(C(=O)N/N=C/c3cccc(C)n3)cc2)c1,-8.14,–
COc1cc(OC)c(N2CC(C(=O)Nc3cc(Cl)ccc3N3CCOCC3)CC2=O)cc1Cl (stereo not given),–,5.8 µM (active)

SMILES,"activity, negative = less viability [%]",Potency
O=C(NCc1ccccc1)c1ccc(S(=O)(=O)Nc2cccc(C(F)(F)F)c2)cc1,-25.6,–
CCOc1ccc(Cn2nnc(C(=O)Nc3ccc(OC)cc3OC)c2N)cc1,-2.78,–
CCCCCC(O)c1cccc(OCc2ccc3ccccc3n2)c1 (stereo not given),–,14.6 µM (active)
O=C(COc1ccc(S(=O)(=O)N2CCCC2)cc1[N+](=O)[O-])N1CCCCC1,3.38,–
COc1ccc(NS(=O)(=O)c2ccc(NC(=O)c3ccc(N(C)S(C)(=O)=O)cc3)cc2)cc1,–,18.4 µM (active)
CCc1nc2c(OCCc3cccc(OC)c3)cccn2c1N(C)C(=O)c1ccc(C)cc1,-2.42,–
Cc1ccccc1S(=O)(=O)NC(=O)C1(C)CCN1C(=O)Cc1ccc(Cl)cc1Cl (stereo not given),0.417,–
COCc1cccc(-c2csc(C(O)c3ccc(F)cc3)n2)c1 (stereo not given),-11.2,–
COC(=O)[C@]12CCCCC=C1N(Cc1ccco1)C(=O)[C@H](CC(=O)NCC1CCCCC1)C2,17.1,–
CC(C)c1nccn1S(=O)(=O)c1cc([N+](=O)[O-])ccc1Cl,10.8,–
CC1(C(=O)NS(=O)(=O)c2ccccc2)CCN1C(=O)Cc1ccc(-c2ccccc2)cc1 (stereo not given),13,–
CN(Cc1ccccc1)CC(O)COc1ccc(CNCc2cc3ccccc3s2)cc1 (stereo not given),–,20.6 µM (active)
Cc1cc(C)n(CC(O)CN(c2ccccc2)S(=O)(=O)c2ccc3ccccc3c2)n1 (stereo not given),-4.25,–
Cn1c(NCc2cccnc2)nc2cc(-c3ccc(F)cc3)sc2c1=O,3.48,–
Cc1cccc(CN2CCC(CNC(=O)Nc3ccc(F)c(Cl)c3)CC2)c1,–,16.4 µM (active)
CCn1cc(CN2CCC(C(=O)Nc3cccc(-c4cccc(Cl)c4)c3)CC2)c(C)n1,–,20.6 µM (active)
CN(C)c1ccc(Nc2c3c4c(cccc4n(C)c2=O)C(=O)c2ccccc2-3)cc1,–,5.8 µM (active)
O=S1(=O)CC(N2CCN(CCO)CC2)CN1Cc1cn(Cc2ccc(Cl)cc2)nn1 (stereo not given),18.6,–
CC(C)C[C@H]1CNC(=S)N1C[C@H]1CCCN1C[C@H](Cc1ccc(O)cc1)N1C[C@H](Cc2ccc(O)cc2)N(CC2CCCCC2)C1=S,–,20.6 µM (active)
Cc1cc(C)n(-c2nc(C(F)(F)F)nc3ccccc23)n1,-1.68,–
CN(C)S(=O)(=O)Oc1ccccc1C(=O)Nc1ccccc1Cl,0.81,–
COc1ccc(C)cc1-n1nnnc1SCc1nc2ccccc2c(=O)[nH]1,–,14.6 µM (active)
Cc1cccc(C=CC(=O)c2ccc(Cl)cc2)c1,-8.49,–
CCOC(=O)c1cc2cc(OC)ccc2n1C1CCN(C)CC1,-25.5,–

SMILES,"activity, negative = less viability [%]",Potency
COc1ccc2sc(-c3ccc(S(C)(=O)=O)cc3)c(C#Cc3cncn3C)c2c1,–,20.6 µM (active)
CCOc1cccc(=O)c2c(C)n(CC3CCCO3)c(C)c12 (stereo not given),-0.086,–
CCN1CCN(CC(=O)Nc2sc3c(c2C#N)CCC3)CC1,11.3,–
CCc1nc2ccc(C(=O)N(C)CCN(C)C)cn2c1N(CC)CCOC,15.1,–
Cc1ccccc1S(=O)(=O)NC(=O)C1(C)CCN1C(=O)C1(c2ccc(Cl)cc2)CC1 (stereo not given),0.791,–
Cc1ccc(Cc2c(-c3ccccc3)nc3ccc(Cl)cn23)cc1,-0.274,–
CCC(C)C(CO)NC(=O)/C=C/[C@H]1O[C@@H](n2cnc3c(NC(=O)c4ccccc4)ncnc32)[C@H](O)[C@@H]1O (stereo not given in full),3.67,–
COc1cccc(-n2nc(C(=O)N3CCN(Cc4ccccc4)CC3)c3ccccc3c2=O)c1,-15.9,–
Cc1ccc(S(=O)(=O)/N=C2\C=C(NS(=O)(=O)c3ccc(C)cc3)C(=O)c3ccccc32)cc1,-8.64,–
CCCCN(CCCC)CC(O)Cn1c2ccccc2c(=O)c2ccccc21 (stereo not given),6.34,–
Cc1ccc(C=O)c([B-](F)(F)F)c1,-6.9,–
Cc1nc(C(F)(F)F)ccc1C(=O)N1CCC1(C)C(=O)NS(=O)(=O)c1ccc(F)cc1F (stereo not given),23.6,–
O=C(c1cc(-c2ccc(O)cc2)on1)N1CCCc2ccccc21,9.42,–
COc1cc(C(=O)N(C)Cc2cccc(OC)c2OC)ccc1OCC(=O)Nc1cccc(C(F)(F)F)c1,–,8.2 µM (active)
Cc1ccc(NC(=O)Cn2nnc(C(=O)NCc3ccco3)c2N)c(C)c1,–,20.6 µM (active)
CCC(C(=O)NCc1ccccc1)n1c(Cc2cc(F)cc(F)c2)nc2ccccc21 (stereo not given),19.4,–
O=C1C=C(c2ccc(Cl)cc2)C(=O)N1Nc1ccccc1,–,23.1 µM (active)
COC(=O)Nc1nc2ccc(Sc3ccccc3)cc2[nH]1,–,1.16 µM (active)
Cc1ccc(-c2nc3ccc(Cl)cn3c2Cc2ccccc2)cc1,14.8,–
O=C(NCCc1ccccc1)c1cccc(NC(=O)c2ccccc2)c1,-7.31,–
COC(=O)[C@]12CCCCC=C1N(CCC1=CCCCC1)C(=O)[C@H](CC(=O)N1CCSCC1)C2,-10.5,–
COc1cc(NC(=O)C2=C(C)OCCS2)c(Cl)cc1C(=O)NCCCN1CCCC(C)C1 (stereo not given),-6.88,–
COc1ccccc1Cc1c(-c2ccc(Cl)cc2)nc2c3ccccc3ccn12,4.95,–
CC[C@@H]1Cc2cc(O)ccc2C2=C1c1ccc(O)cc1C[C@H]2CC,–,18.4 µM (active)

SMILES,"activity, negative = less viability [%]",Potency
COc1cccc(/C=C2\SC(=S)N(CCCC(=O)N3CCOCC3)C2=O)c1,0.898,–
CN(C)CCCOc1ccc(-c2ccc3nccn3c2)cn1,17.2,–
Cc1cc(NC(=O)CCC(=O)N(CC(=O)NC2CCCC2)c2ccc(F)cc2)no1,11.2,–
Cc1cc([N+](=O)[O-])ccc1NS(=O)(=O)c1ccccc1,-9.92,–
CCCCn1nnnc1C(c1cccc(OC)c1OC)N1CCN(C/C=C/c2ccccc2)CC1 (stereo not given),-22.9,–
COc1ccc(S(=O)(=O)N2CCCCCC2)cc1NC(=O)Cc1ccc(OC)c(OC)c1,-1.11,–
COc1ccccc1NC(=O)C1CCCN1S(=O)(=O)c1ccc(Cl)cc1 (stereo not given),-2.2,–
Cc1cccc(CNC(=O)c2sc(=O)n(Cc3ccccc3C)c2C)c1,-14.7,–
O=C1Nc2ccccc2NC(c2ccc3c(c2)OCO3)=C1N(Cc1ccc(F)cc1)C(=O)c1ccco1,-27.8,–
COc1cc(OC)c2c(-c3cccc(-c4cccc(N)c4)c3)cc(=O)oc2c1,–,6.51 µM (active)
CCOC(=O)C1CCCN(C(=O)c2ccc(C)c(F)c2)CC1 (stereo not given),12.6,–
O=C(CCl)N(Cc1cccc([N+](=O)[O-])c1)c1cccc(Cl)c1,–,6.51 µM (active)
Cc1ccc(NC(=S)N(CCCN2CCC(C)CC2)Cc2ccco2)cc1,0.938,–
CCN1C(=O)[C@@H]2[C@@H]3CN(S(=O)(=O)c4ccccc4C)[C@@H](c4ccc(Cl)cc4)[C@@H]3C(=O)C[C@@H]2C1=O,0.249,–
CC1(C)N=C(N)NC(Nc2ccc(Cl)cc2)=N1,14.3,–
CCOC(=O)C(NC(C)=O)C(=O)Nc1ccc(OC)cc1 (stereo not given),14.9,–
c1ccc(CNCc2ccc(CNCc3ccccc3)cc2)cc1,-20.6,–
Cc1ccsc1C(=O)OCC(=O)c1cc(C)n(CC2CCCO2)c1C (stereo not given),-2.95,–
CCNC(=O)C1(C)CCCN(C(=O)c2c(C)noc2C)C1 (stereo not given),17.7,–
CCCCOC(=O)Nc1nccs1,3.33,–
COc1ccc(C2=Nc3ccccc3NC(=O)C2N(C(=O)c2cc3ccccc3[nH]2)c2ccccc2)cc1 (stereo not given),-15.6,–
COc1cccc(NC(=O)COC(=O)CCOc2ccccc2OC)c1,-0.605,–
O=C(NCc1ccccn1)[C@@H]1CCCN1C(=O)[C@@H]1CCCN1C(=O)c1ccccc1,19.3,–
